Source: PubChem BioAssay (National Center for Advancing Translational Sciences (NCATS))
ELG1 DNA repair: qHTS screen for small molecules that inhibit ELG1-dependent DNA repair in human embryonic kidney (HEK293T) cells expressing luciferase-tagged ELG1; 330,000 compounds, 2.3% hits; Potency, µM (top dose mostly 46.1 µM), hits mostly inhibitors; HEK293T ELG1-luciferase reporter, luminescence, 16 h; DNA damage induced by 5-fluorouridine; AID 504467, 2011; also: nearly all actives have a fitted effect of over 55% in size
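DMSO vehicle served as the neutral condition. Each well held 2,000 cells given 5-fluorouridine plus compound; after 16 hr at 37 °C/5% CO2, ONE-Glo was added and luciferase measured 30 min later.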
IL1B secr inh: qHTS for Inhibitors of Inflammasome Signaling: IL-1-beta AlphaLISA Primary Screen; THP-1 LPS/ATP IL-1B secretion, AlphaLISA, 16 h; stronger effect = lower value; activity change, % at 57.5 µM; 360,000 compounds, 4.7% hits; AID 743279, 2014; in the data active = activity change below about -50%; inconclusive = mostly about -30% to -49%
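Secreted IL-1B measured by AlphaLISA bead assay after 16 h compound exposure of THP-1 cells; compounds (final up to 57.5 uM) added 1 h before LPS (250 ng/mL) and ATP (1.25 mM) stimulation; lower signal means less secretion.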
DT40 TDP1 no CPT: qHTS for Inhibitors of human tyrosyl-DNA phosphodiesterase 1 (TDP1): qHTS in cells in absence of CPT; Potency, µM (series often up to 46.2 µM), hits mostly inhibitors; DT40 Tdp1-/- hTDP1 cells, no CPT, ATP luminescence, 48 h; 420,000 compounds, 15% hits; AID 686978, 2013; also: nearly all actives have a fitted effect of over 55% in size
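Stably hTDP1-transfected Tdp1-null chicken DT40 cells were treated with library compounds minus camptothecin and grown for at least 48 hr at 37 °C, after which cellular ATP was quantified by luminescence.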
TDP1 cell CPT: qHTS for Inhibitors of human tyrosyl-DNA phosphodiesterase 1 (TDP1): qHTS in cells in presence of CPT; 420,000 compounds, 12% hits; chicken DT40 Tdp1-/-;hTDP1 cells + 20 nM CPT, ATP luminescence, 48 h; Potency, µM (titrated, usually from 46.2 µM), most hits filed as inhibitors; also: nearly all actives have a fitted effect of over 55% in size
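Cell growth measured by CellTiter-Glo luminescence after a minimum 48 h, 37 C compound exposure with 20 nM CPT in Tdp1-knockout DT40 cells stably expressing hTDP1, seeded 400/well; qHTS titration format.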
HT1080NT lethal: qHTS for induction of synthetic lethality in tumor cells producing 2HG: qHTS for the HT-1080-NT fibrosarcoma cell line | HT-1080-NT fibrosarcoma viability, CellTiter-Glo ATP luminescence, 48 h | 360,000 compounds, 1.6% hits | AID 686970, 2013 | Potency, µM (series often up to 46.1 µM), most hits filed as cytotoxic;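 also: NT is the 2HG producing partner of a matched IDH1 knockdown line; nearly all actives have a fitted effect of over 55% in size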
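A 48-hour cytotoxicity screen used HT-1080-NT cells plated 2 hours before compound delivery. ATP-based CellTiter-Glo luminescence measured viability, normalized to DMSO and no-cell controls.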
HT1080 IDH1KD tx: qHTS for induction of synthetic lethality in tumor cells producing 2HG: qHTS for the HT-1080-IDH1KD cell line | HT-1080 IDH1 knockdown viability, ATP luminescence, 48 h | Potency, µM (highest dose often 46.1 µM), usual class: cytotoxic | 360,000 compounds, 2% hits | AID 686971, 2013
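Cytotoxicity counter-line: IDH1KD HT-1080, 48 h, CellTiter-Glo. Curves classed by r2, magnitude and activity.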
A number is an active result. An excerpt weighted towards active compounds, which were near 19% of everything screened. Unless noted, calls follow the shape of the dose curve; as a rule, active = well fitted curve in the direction sought with a large enough effect; inconclusive = small, poorly fitted or top-dose-only effect, or another doubt; inactive = no such curve, though single readings can be large; an effect the other way counts as inactive or inconclusive.

What do the screens show for `C[C@H](CO)N1C[C@H](C)[C@@H](CN(C)Cc2ccccc2)Oc2c(NS(=O)(=O)c3ccc(F)cc3)cccc2C1=O`?
ELG1 DNA repair: inactive; IL1B secr inh: inactive; DT40 TDP1 no CPT: inactive; TDP1 cell CPT: inactive; HT1080NT lethal: inactive; HT1080 IDH1KD tx: inactive

What do the screens show for `Cc1cc(C(=O)N2CCN(c3ccccc3)CC2)c2c(C)nn(-c3cccc(F)c3)c2n1`?
DT40 TDP1 no CPT: 16µM; TDP1 cell CPT: inconclusive

What do the screens show for `Cc1ccc(C(c2nnnn2C(C)(C)C)N(Cc2ccco2)Cc2cccs2)cc1` (stereo unspecified)?
ELG1 DNA repair: inactive; IL1B secr inh: inactive; DT40 TDP1 no CPT: inconclusive; TDP1 cell CPT: inconclusive; HT1080NT lethal: inactive; HT1080 IDH1KD tx: inactive

How did CN(C)C1=NC[C@H](Cc2ccccc2)N1CC1CCCCCC1 do in these assays?
ELG1 DNA repair: inactive; IL1B secr inh: inactive; DT40 TDP1 no CPT: 14.6µM; TDP1 cell CPT: 5.8µM; HT1080NT lethal: inactive; HT1080 IDH1KD tx: inactive

How did COc1ccc(Nc2cc(C)nc(N3CCN(C(=O)c4ccc5c(c4)OCO5)CC3)n2)cc1 do in these assays?
ELG1 DNA repair: inconclusive; IL1B secr inh: inactive; DT40 TDP1 no CPT: inconclusive; TDP1 cell CPT: inactive; HT1080NT lethal: inactive; HT1080 IDH1KD tx: inactive

What do the screens show for `O=C(Nc1ccc(C(F)(F)F)cc1)c1cc(S(=O)(=O)NCC2COc3ccccc3O2)ccc1F` (stereo unspecified)?
ELG1 DNA repair: inactive; DT40 TDP1 no CPT: inconclusive; TDP1 cell CPT: inconclusive; HT1080NT lethal: inactive; HT1080 IDH1KD tx: inconclusive

Results for Cc1cccn2c(=O)nc(SCC(=O)N3CCC(Cc4ccccc4)CC3)nc12 ?
ELG1 DNA repair: inactive; IL1B secr inh: inactive; DT40 TDP1 no CPT: inconclusive; TDP1 cell CPT: inconclusive; HT1080NT lethal: inactive; HT1080 IDH1KD tx: inactive

How did CC(C)C[C@H]1CNC(=S)N1CC1CCCN1C[C@H](CC(C)C)N1C[C@H](Cc2ccc(O)cc2)N(CC2CCCCC2)C1=S (stereo partly specified) do in these assays?
IL1B secr inh: inactive; DT40 TDP1 no CPT: 18µM; TDP1 cell CPT: inconclusive; HT1080NT lethal: inactive; HT1080 IDH1KD tx: inactive

What do the screens show for `O=C(NCCc1cccc(F)c1)C1CCN(S(=O)(=O)c2ccc(F)cc2)CC1`?
ELG1 DNA repair: inactive; IL1B secr inh: inactive; DT40 TDP1 no CPT: inactive; TDP1 cell CPT: inactive; HT1080NT lethal: inactive; HT1080 IDH1KD tx: inactive

Results for CCn1c(=O)c([N+](=O)[O-])c(Cl)c2ccccc21 ?
ELG1 DNA repair: inactive; IL1B secr inh: -96; DT40 TDP1 no CPT: 2.6µM; TDP1 cell CPT: 2.9µM; HT1080NT lethal: inconclusive; HT1080 IDH1KD tx: 3.7µM

How did COc1ccc(C(=O)Oc2c(Sc3ccccc3)c(C)nn2-c2ccccc2)c(OC)c1 do in these assays?
DT40 TDP1 no CPT: inconclusive; TDP1 cell CPT: 18µM

Results for Cc1ccc(Nc2cc(C(=O)NCCCN3CCOCC3)c3ccccc3n2)cc1C ?
ELG1 DNA repair: inconclusive; IL1B secr inh: inactive; DT40 TDP1 no CPT: inconclusive; TDP1 cell CPT: inconclusive; HT1080NT lethal: 23µM; HT1080 IDH1KD tx: inconclusive

What do the screens show for `COc1ccccc1NC(=O)C(C)OC(=O)CCSc1ccc(F)cc1` (stereo unspecified)?
ELG1 DNA repair: inactive; IL1B secr inh: inactive; DT40 TDP1 no CPT: inactive; TDP1 cell CPT: inactive; HT1080NT lethal: inactive; HT1080 IDH1KD tx: inactive

How did CCOC(=O)Cn1nc(-c2ccccc2)c2cnc3ccc(OCC)cc3c21 do in these assays?
DT40 TDP1 no CPT: 21µM; TDP1 cell CPT: 13µM

Results for CCCCN(C)C(=O)c1cc2cc3ccc(OC)cc3nc2o1 ?
ELG1 DNA repair: inconclusive; IL1B secr inh: inconclusive; DT40 TDP1 no CPT: inactive; TDP1 cell CPT: inactive; HT1080NT lethal: inconclusive; HT1080 IDH1KD tx: inconclusive

Results for CCN1C(=O)/C(=C/c2nc3ccccc3c(=O)n2-c2ccccc2)c2ccccc21 ?
ELG1 DNA repair: inconclusive; DT40 TDP1 no CPT: 18µM; TDP1 cell CPT: 21µM; HT1080NT lethal: inactive; HT1080 IDH1KD tx: inactive

What do the screens show for `Cc1cc(C(=O)NCCc2ccc(Cl)cc2)c2c(C)nn(-c3cccc(F)c3)c2n1`?
DT40 TDP1 no CPT: inactive; TDP1 cell CPT: inactive

What do the screens show for `COC(=O)C1C(=O)C2=C(CC1C)NC(C)=C(C(=O)OC1CCCCC1)C2c1ccc(N(C)C)cc1` (stereo unspecified)?
ELG1 DNA repair: inconclusive; IL1B secr inh: inactive; DT40 TDP1 no CPT: 16µM; TDP1 cell CPT: inconclusive; HT1080NT lethal: inactive; HT1080 IDH1KD tx: inactive

How did Cc1cc(C(=O)NCc2cc(F)cc3c2OCOC3)nn1C do in these assays?
ELG1 DNA repair: inactive; IL1B secr inh: inactive; DT40 TDP1 no CPT: inactive; TDP1 cell CPT: inactive; HT1080NT lethal: inactive; HT1080 IDH1KD tx: inactive

Results for COc1ccccc1N1CCN(C(=O)c2sc3ncnc(N4CCN(c5ccccn5)CC4)c3c2C)CC1 ?
ELG1 DNA repair: 18µM; IL1B secr inh: -75; DT40 TDP1 no CPT: 4.6µM; TDP1 cell CPT: 4.6µM; HT1080NT lethal: 15µM; HT1080 IDH1KD tx: 29µM

Results for COc1ccc(-n2ncc(C(C)NS(=O)(=O)c3cccs3)c2C)cc1 (stereo unspecified) ?
ELG1 DNA repair: inactive; IL1B secr inh: inactive; DT40 TDP1 no CPT: inconclusive; TDP1 cell CPT: inactive; HT1080NT lethal: inactive; HT1080 IDH1KD tx: inactive

Results for CCN(C[C@H]1N[C@@](C)(C(=O)OC)[C@H]2C(=O)N(C)C(=O)[C@@H]12)C(=O)Nc1ccc(OC)cc1 ?
ELG1 DNA repair: inactive; IL1B secr inh: inactive; DT40 TDP1 no CPT: inactive; TDP1 cell CPT: inactive; HT1080NT lethal: inactive; HT1080 IDH1KD tx: inactive

Results for Cc1cc(NC(=O)CSCC(=O)N(c2ccc(F)cc2)C(C(=O)NC2CCCCC2)c2ccc(O)c(O)c2)no1 (stereo unspecified) ?
ELG1 DNA repair: inactive; IL1B secr inh: -50.4; DT40 TDP1 no CPT: 16.4µM; TDP1 cell CPT: inconclusive; HT1080NT lethal: inactive; HT1080 IDH1KD tx: inactive

Results for Cc1ccccc1C1CC(c2ccc(Br)cc2)Nc2nc(N)nn21 (stereo unspecified) ?
ELG1 DNA repair: inactive; IL1B secr inh: inconclusive; DT40 TDP1 no CPT: inactive; TDP1 cell CPT: inactive; HT1080NT lethal: inactive; HT1080 IDH1KD tx: inactive

What do the screens show for `COCCn1c(=O)c(-c2ccccc2)nc2cnc(OC)nc21`?
DT40 TDP1 no CPT: inactive; TDP1 cell CPT: inactive

What do the screens show for `Cc1ccc(NC(=O)Cc2csc(C)n2)c(C)c1`?
DT40 TDP1 no CPT: inactive; TDP1 cell CPT: inactive
